Results: ChEMBL document CHEMBL2218924, “A broad activity screen in support of a chemogenomic map for kinase signalling research and drug discovery” (Biochem J, 2013)

Legend:
[1] = target: Vascular endothelial growth factor receptor 3 (Homo sapiens) (UniProt P35916); settings: at 10 µM
[2] = target: Macrophage colony-stimulating factor 1 receptor (Homo sapiens) (UniProt P07333); settings: at 1 µM
[3] = target: Macrophage colony-stimulating factor 1 receptor (Homo sapiens) (UniProt P07333); settings: at 10 µM
[4] = target: Tyrosine-protein kinase Fyn (Homo sapiens) (UniProt P06241); settings: at 1 µM
[5] = target: Tyrosine-protein kinase Fyn (Homo sapiens) (UniProt P06241); settings: at 10 µM
[6] = target: T1, Mitogen-activated protein kinase kinase kinase kinase 2 (Homo sapiens) (UniProt Q12851); settings: at 1 µM
T1 sequence (whole entry): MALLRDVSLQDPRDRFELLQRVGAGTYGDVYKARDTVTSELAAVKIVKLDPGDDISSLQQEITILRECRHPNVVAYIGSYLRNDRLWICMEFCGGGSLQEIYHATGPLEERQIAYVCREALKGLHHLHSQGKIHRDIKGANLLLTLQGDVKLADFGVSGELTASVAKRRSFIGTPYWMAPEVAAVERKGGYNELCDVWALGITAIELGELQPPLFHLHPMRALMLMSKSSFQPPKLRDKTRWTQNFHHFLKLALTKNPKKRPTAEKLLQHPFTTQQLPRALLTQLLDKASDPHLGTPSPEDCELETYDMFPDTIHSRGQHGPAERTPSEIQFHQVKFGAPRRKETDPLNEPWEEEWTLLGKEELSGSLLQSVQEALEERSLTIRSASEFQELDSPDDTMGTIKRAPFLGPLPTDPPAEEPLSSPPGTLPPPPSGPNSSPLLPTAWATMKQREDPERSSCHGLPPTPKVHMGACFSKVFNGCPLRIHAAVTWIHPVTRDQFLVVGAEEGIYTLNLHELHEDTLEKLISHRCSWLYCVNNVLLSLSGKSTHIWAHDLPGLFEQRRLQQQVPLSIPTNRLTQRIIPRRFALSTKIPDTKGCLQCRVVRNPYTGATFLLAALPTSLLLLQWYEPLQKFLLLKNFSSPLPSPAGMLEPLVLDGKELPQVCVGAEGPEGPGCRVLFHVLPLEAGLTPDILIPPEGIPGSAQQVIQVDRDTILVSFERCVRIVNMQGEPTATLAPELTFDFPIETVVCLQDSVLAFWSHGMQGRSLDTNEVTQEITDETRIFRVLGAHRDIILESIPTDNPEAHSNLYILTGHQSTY

[7] = target: T1, Mitogen-activated protein kinase kinase kinase kinase 2 (Homo sapiens); settings: at 10 µM
[8] = target: G protein-coupled receptor kinase 6 (Homo sapiens) (UniProt P43250); settings: at 10 µM
[9] = target: T2, Rhodopsin kinase GRK7 (Homo sapiens) (UniProt Q8WTQ7); settings: at 1 µM
T2 sequence (whole entry): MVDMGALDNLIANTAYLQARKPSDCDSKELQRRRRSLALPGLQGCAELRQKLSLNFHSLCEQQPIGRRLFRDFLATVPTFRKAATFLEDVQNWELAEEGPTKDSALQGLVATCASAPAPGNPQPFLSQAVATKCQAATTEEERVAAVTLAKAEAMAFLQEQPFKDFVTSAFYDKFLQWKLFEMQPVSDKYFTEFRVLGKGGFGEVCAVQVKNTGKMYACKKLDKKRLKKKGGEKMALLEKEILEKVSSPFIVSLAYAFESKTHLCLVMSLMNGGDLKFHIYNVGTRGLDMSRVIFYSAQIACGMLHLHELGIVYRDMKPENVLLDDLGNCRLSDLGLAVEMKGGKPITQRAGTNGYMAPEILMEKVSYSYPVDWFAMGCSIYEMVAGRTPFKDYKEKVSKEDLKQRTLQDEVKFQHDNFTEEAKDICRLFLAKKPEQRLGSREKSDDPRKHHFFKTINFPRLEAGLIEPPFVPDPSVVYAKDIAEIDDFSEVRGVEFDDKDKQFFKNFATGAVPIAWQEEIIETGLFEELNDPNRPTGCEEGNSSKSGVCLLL

[10] = target: G protein-coupled receptor kinase 5 (Homo sapiens) (UniProt P34947); settings: at 10 µM
Sequence of G protein-coupled receptor kinase 5 (Homo sapiens) (P34947 whole entry, looked up): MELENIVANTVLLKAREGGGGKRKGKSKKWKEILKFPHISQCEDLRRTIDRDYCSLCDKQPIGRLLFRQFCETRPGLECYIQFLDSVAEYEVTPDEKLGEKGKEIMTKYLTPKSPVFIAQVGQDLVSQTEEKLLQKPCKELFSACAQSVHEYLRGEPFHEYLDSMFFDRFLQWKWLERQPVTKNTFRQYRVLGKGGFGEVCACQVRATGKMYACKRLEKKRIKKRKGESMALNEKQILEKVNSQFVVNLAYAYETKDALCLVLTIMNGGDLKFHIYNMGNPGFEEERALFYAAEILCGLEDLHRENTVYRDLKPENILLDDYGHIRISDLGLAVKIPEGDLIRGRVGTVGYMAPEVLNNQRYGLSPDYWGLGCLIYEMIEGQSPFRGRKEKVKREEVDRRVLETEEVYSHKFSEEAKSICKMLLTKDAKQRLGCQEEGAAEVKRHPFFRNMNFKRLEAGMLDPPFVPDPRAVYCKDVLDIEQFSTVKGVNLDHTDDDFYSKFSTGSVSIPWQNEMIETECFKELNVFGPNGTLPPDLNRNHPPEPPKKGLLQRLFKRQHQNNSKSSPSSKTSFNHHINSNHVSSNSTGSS

Sequence of Vascular endothelial growth factor receptor 3 (Homo sapiens) (P35916 whole entry): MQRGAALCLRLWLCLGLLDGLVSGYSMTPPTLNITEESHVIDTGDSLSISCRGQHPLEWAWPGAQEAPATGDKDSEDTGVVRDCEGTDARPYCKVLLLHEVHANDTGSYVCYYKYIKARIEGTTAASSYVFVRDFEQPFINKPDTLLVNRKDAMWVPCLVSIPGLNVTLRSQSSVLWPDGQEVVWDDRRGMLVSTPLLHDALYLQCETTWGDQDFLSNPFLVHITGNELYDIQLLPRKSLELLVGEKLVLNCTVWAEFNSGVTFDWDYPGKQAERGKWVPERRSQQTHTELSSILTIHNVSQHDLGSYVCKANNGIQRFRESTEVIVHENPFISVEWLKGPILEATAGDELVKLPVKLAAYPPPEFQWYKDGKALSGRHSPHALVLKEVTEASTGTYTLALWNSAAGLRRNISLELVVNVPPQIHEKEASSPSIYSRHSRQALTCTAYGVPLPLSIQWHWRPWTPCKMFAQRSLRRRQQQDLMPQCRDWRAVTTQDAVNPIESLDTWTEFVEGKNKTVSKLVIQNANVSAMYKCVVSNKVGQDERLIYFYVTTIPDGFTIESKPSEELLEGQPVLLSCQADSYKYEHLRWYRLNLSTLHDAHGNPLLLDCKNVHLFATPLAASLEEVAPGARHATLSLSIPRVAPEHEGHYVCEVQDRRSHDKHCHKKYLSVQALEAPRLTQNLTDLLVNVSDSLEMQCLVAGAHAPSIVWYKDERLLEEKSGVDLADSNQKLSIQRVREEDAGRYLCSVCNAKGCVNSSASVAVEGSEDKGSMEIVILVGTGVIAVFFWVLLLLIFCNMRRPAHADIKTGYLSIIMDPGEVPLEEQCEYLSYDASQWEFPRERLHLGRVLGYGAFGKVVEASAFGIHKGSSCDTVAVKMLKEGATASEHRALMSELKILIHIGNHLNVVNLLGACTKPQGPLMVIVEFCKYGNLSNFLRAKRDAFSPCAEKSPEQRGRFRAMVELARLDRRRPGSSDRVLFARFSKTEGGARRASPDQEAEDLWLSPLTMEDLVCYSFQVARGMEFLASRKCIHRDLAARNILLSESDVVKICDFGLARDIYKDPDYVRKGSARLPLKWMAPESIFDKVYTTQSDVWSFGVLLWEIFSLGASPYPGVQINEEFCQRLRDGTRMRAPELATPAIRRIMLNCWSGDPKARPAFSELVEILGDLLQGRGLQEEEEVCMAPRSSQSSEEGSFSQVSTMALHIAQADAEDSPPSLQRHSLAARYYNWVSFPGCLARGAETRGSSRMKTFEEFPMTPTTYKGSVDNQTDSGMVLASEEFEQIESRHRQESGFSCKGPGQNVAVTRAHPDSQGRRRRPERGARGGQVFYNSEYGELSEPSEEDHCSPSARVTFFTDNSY
Sequence of Macrophage colony-stimulating factor 1 receptor (Homo sapiens) (P07333 whole entry): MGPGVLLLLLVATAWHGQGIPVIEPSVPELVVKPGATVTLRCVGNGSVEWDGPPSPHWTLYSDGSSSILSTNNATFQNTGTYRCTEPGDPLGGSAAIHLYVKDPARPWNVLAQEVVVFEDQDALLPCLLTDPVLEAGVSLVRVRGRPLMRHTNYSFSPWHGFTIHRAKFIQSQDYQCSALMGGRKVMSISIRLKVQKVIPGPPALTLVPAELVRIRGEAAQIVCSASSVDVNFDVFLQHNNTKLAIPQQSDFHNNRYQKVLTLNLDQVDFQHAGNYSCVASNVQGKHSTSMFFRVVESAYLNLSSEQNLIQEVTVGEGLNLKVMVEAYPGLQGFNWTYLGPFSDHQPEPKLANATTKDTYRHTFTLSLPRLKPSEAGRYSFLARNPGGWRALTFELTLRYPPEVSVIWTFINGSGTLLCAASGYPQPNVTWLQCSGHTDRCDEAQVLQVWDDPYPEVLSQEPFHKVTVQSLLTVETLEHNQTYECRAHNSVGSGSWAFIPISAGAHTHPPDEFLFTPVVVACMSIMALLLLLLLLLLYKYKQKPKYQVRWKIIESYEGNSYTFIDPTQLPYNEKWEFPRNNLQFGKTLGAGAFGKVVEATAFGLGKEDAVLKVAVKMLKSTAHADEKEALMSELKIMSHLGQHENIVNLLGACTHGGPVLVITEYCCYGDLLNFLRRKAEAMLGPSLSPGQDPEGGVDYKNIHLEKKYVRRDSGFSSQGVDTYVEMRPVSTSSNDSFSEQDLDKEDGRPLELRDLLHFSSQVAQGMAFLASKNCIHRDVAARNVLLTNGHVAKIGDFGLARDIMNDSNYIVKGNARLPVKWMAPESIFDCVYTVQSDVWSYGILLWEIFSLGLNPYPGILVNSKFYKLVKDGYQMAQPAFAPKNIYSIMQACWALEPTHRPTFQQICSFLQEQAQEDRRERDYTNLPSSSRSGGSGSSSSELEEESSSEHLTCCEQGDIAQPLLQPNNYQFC
Sequence of Tyrosine-protein kinase Fyn (Homo sapiens) (P06241 2-537 limits assumed): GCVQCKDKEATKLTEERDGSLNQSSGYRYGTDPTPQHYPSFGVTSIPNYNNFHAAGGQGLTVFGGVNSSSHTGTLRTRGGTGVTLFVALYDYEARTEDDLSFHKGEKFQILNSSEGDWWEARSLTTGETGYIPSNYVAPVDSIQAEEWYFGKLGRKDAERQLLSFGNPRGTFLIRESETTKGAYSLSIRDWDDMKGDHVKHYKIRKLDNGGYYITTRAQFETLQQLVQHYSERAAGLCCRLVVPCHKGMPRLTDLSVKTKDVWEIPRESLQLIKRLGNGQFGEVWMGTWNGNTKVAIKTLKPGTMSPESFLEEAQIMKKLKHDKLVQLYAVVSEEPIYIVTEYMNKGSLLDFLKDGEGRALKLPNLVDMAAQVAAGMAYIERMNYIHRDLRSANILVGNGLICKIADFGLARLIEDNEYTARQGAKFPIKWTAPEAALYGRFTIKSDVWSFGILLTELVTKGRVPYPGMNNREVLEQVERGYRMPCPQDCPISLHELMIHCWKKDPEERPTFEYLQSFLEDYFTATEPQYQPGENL
Sequence of G protein-coupled receptor kinase 6 (Homo sapiens) (P43250 whole entry, looked up): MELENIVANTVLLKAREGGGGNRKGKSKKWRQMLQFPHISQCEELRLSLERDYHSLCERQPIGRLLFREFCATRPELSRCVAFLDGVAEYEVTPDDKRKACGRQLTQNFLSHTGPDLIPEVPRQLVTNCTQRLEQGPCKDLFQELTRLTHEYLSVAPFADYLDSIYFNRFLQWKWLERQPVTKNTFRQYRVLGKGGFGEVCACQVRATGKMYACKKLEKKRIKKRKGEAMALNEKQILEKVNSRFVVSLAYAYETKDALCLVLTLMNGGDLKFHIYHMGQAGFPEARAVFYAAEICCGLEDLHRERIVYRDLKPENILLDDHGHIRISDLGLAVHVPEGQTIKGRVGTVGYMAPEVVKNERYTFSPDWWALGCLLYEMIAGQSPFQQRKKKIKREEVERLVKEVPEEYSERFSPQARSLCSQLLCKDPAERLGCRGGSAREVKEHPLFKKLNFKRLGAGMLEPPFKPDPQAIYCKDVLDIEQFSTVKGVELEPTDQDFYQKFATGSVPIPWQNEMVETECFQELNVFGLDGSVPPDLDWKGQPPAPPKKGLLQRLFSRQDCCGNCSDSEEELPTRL

Compound | residual activity [1] | residual activity [2] | residual activity [3] | residual activity [4] | residual activity [5] | residual activity [6] | residual activity [7] | residual activity [8] | residual activity [9] | residual activity [10]
O=C1Nc2ccc(Cl)cc2/C1=C/c1cc(Cl)c(O)c(Cl)c1 | 1% | 7% | 1% | 67% | 25% | 46% | 14% | 82% | 91% | 
Nc1ncnc2[nH]nc(Nc3ccc(F)cc3)c12 | 41% | 69% | 27% | 54% | 17% | 98% | 49% | 97% | 110% | 97%
Nc1n[nH]c2nc3ccccc3nc12 | 44% | 74% | 66% | 73% | 73% | 78% | 37% | 85% |  | 94%
O=C1NC(=O)c2c1c1c3ccccc3[nH]c1n1cncc21 | 2% | 26% | 23% | 51% | 42% | 58% | 53% | 75% | 84% | 70%
COc1ccc(-c2cnc3c(-c4ccsc4)cnn3c2)cc1 | 7% | 28% | 5% | 98% | 84% | 96% | 83% | 88% |  | 
COc1ccc(CNC(=O)Nc2ncc([N+](=O)[O-])s2)cc1 | 17% | 77% | 58% | 105% |  |  |  |  |  | 
O=C1NC(=O)C(c2c[nH]c3ccccc23)=C1c1c[nH]c2ccccc12 | 1% | 82% | 32% | 83% | 29% | 80% | 19% | 68% | 78% | 
O=C1Cc2c([nH]c3ccc([N+](=O)[O-])cc23)-c2ccccc2N1 | 32% | 33% | 26% | 20% | 0% | 2% | 5% |  |  | 
O=c1cc(N2CCNCC2)oc2c(-c3ccccc3)cccc12 | 90% | 61% | 78% | 88% | 88% | 90% | 83% | 84% | 95% | 104%
Nc1ncnc2c1c(-c1ccc(Oc3ccccc3)cc1)cn2C1CCCC1 | 0% | 18% | 1% | 0% | 0% | 87% | 54% | 73% | 87% | 89%
Cn1sc(=O)n(Cc2ccccc2)c1=O | 79% | 91% | 80% | 99% | 96% | 88% | 81% | 80% | 89% | 85%
O=C1C(Cl)=C(N2C(=O)CCC2=O)C(=O)c2ccccc21 | 80% | 73% | 65% | 76% | 75% | 90% | 89% | 91% | 99% | 94%
CC(C)c1nn(-c2c(Cl)cccc2Cl)c2nc(Cc3ccc(OCCO)cc3)[nH]c(=O)c12 | 56% | 62% | 51% | 67% | 74% | 99% | 70% | 86% | 93% | 78%
CCN(CC)CCNC(=O)c1c(C)[nH]c(/C=C2\C(=O)Nc3ccc(Cl)cc32)c1C | 1% | 0% | 0% | 6% | 1% | 5% | 0% | 17% | 57% | 33%
CCOC(=O)c1c(C)[nH]c(/C=C2\C(=O)Nc3ccccc32)c1C | 3% | 20% | 9% | 87% | 99% | 89% | 77% | 94% |  | 
CN(C)S(=O)(=O)c1ccc2c(c1)/C(=C/c1cc3c([nH]1)CCCC3)C(=O)N2 | 46% | 4% | 0% | 22% | 24% | 5% | 5% |  |  | 84%
Cn1c2ccccc2c2c3c(c4c5ccccc5n(CCC#N)c4c21)CNC3=O | 3% | 14% | 5% | 47% | 58% | 2% | 1% |  | 16% | 75%
O=C(NC(NC(=S)Nc1ccc(F)c([N+](=O)[O-])c1)C(Cl)(Cl)Cl)C(c1ccccc1)c1ccccc1 (stereo not given) | 76% | 89% | 71% | 104% | 58% | 88% | 74% | 87% | 86% | 100%
CCCC(=O)Oc1ccc2[nH]c(C(=O)c3cc4ccccc4[nH]3)cc2c1 | 68% | 78% | 83% | 78% | 89% | 86% | 70% | 78% | 93% | 95%
O=C(CCCc1ccc(-c2ccccc2F)cc1)Nc1ccc(O)cc1 | 83% | 97% | 43% | 82% | 72% | 96% | 89% | 90% | 104% | 91%
Cc1cc(C)c(/C=C2\C(=O)Nc3ccccc32)[nH]1 | 0% | 2% | 0% | 75% | 19% | 57% | 11% |  | 74% | 
NC(=O)Nc1sc(-c2ccc(F)cc2)cc1C(N)=O | 0% | 11% | 2% | 24% | 5% | 25% | 5% | 74% | 67% | 82%
O=C1NC(=O)C(c2cn(CCCO)c3ncccc23)=C1c1cnccn1 | 30% | 54% | 49% | 69% | 87% | 86% | 79% |  |  | 93%
O=C(O)/C=C/c1cc(Br)c(Br)c(Br)c1Br | 27% | 79% | 62% | 89% | 88% | 100% | 72% | 84% | 105% | 91%
O=c1cc(N2CCOCC2)oc2c1ccc1ccccc12 | 92% | 111% | 102% | 83% | 102% | 91% | 86% | 92% | 98% | 96%
c1ccc(-c2cnc(Nc3ccc(OCCN4CCCC4)cc3)s2)cc1 | 1% | 1% | 1% | 55% | 13% | 100% | 39% |  | 105% | 105%
COc1cc2nccc(Oc3ccc(NC(=O)Nc4cc(C)on4)c(Cl)c3)c2cc1OC | -1% | 0% | 0% | 5% | 1% | 47% | 17% |  | 105% | 104%
